COC(=O)C(NC(=O)NC1CCN(c2ccnc(Nc3ccc(F)cc3)n2)C1)c1ccccc1 (centres unmarked) [GSK1379712]
Kd (CDK2): > 10 µM

Cc1ccc(-c2nc(Nc3ccncc3)c3ccccc3n2)s1 [GSK189015]
Kd (CDK5): > 10 µM

Nc1cccc(-c2ccc3c(N)n[nH]c3c2)n1 [GSK2192730]
Kd (CDK7): > 10000 nM

O=C(Nc1n[nH]c2nc(-c3ccco3)c(Br)cc12)C1CCN(Cc2ccccc2)C1.O=C(O)[C@H](O)[C@@H](O)C(=O)O (centres unmarked) [SB-742034]
Kd (CDK7): 1100 nM
Kd (CDKL5): 1100 nM

Cc1cnc(N)c(/C=C/c2cncc(C(=O)NCCc3ccc(Cl)cc3Cl)c2)c1.Cl [GSK190937]
Kd (CDK8): 1100 nM

Cc1nccc(-c2c(-c3ccc(F)cc3)ncn2CCCN2CCOCC2)n1.Cl [SB-282975]
Kd (CDK9): > 10 µM

Cc1c(Cn2c3ccccc3n3c(=O)cc(N4CCOCC4)nc23)cccc1C(F)(F)F [GSK2306394]
Kd (CDK9): > 10 µM

Cn1cncc1C(=O)NC1CCN(c2ccnc(Nc3ccc(F)cc3)n2)C1 (centres unmarked) [GSK1379717]
Kd (CDKL3): > 10 µM

Cc1ccc(NC(=O)Nc2ccc(Cl)c(C(F)(F)F)c2)cc1-c1ccc(C(=O)Nc2ccncc2)cc1 [GSK1398470]
Kd (CIT): 380 nM

O=C1NC(=O)C(c2ccc(Cl)cc2)=C1Nc1cccc(Cl)c1 [SB-317651]
Kd (CLK1): 4.4 µM

CC(=O)c1c(C)c2cnc(Nc3ccc(N4CCNCC4)cn3)nc2n(C2CCCC2)c1=O
Kd (CLK3): > 10 µM

O=C(Nc1n[nH]c2nc(-c3cccs3)c(Br)cc12)C1CC1 [SB-735297]
Kd (CDKL2): 140 nM

CS(=O)(=O)CCNCc1nc(-c2ccc3ncnc(Nc4ccc5c(cnn5Cc5ccccc5)c4)c3c2)cs1.Cl.Cl [GW569716]
Kd (CDKL3): > 10 µM
